In PubChem BioAssay AID652268 (The Scripps Research Institute Molecular Screening Center, 2013) one finds activation data, which are given here for 67 compounds.

About 160 (10%) of roughly 1,600 compounds were called active. These entries were drawn from the full list. Values without a mark were called inactive. No stated cut-off is given here; in the data, active means activation above about 1.3%; inactive means the rest.

This assay can be described thus: parental HEK293-CNG cell agonism artefacts – fluorescence, high throughput, counter-screen for GalR3 antagonist project (AID 652268). The following applies: HEK293-CNG parental cells, cAMP membrane potential fluorescence; at 3 µM; active compounds read high; normalised: DMSO wells 0%, forskolin wells 100%. On the technique in general: The purpose of a counterscreen is to sort out artefacts and off-target activity.
In the case of `c1coc(CNc2ncnc3ccccc23)c1`, the activation is 0%.
The result for `CSc1nccc(NC(=O)c2ccc(C(C)(C)C)cc2)n1` reads 0.22%.
The result for `COCCN1Cc2cccc(C(=O)Nc3ccccc3OC)c2C1=O` reads 0.15%.
The result for `C[C@@]12C(=O)N(c3cccc(Br)c3)C(=O)N1[C@H](c1ccc(Cl)cc1)[C@@H]1C(=O)N(C3CCCCC3)C(=O)[C@@H]12` reads -2.49%; that for `c1ccc(Cc2ccc(OCCn3ccnc3)cc2)cc1`, -0.02%.
With `CCCn1nc(C(=O)NNC(=O)CSCC(=O)Nc2cc(C)on2)c2ccccc2c1=O`, the activation is 0.16%.
The result for `O=C(CC(O)(C(F)(F)F)C(F)(F)F)Nc1ccc(Cl)c(Cl)c1` reads 1.84% (active); that for `O=C(Nc1ccccc1Cl)/C(Cl)=C(\Cl)S(=O)c1ccccc1` (configuration not stated), 3.18% (active); that for `C#Cc1ccc(NC(=O)C2(C)CCN2C(=O)Cc2ccc(-c3ccccc3)cc2)cc1` (configuration not stated), -0.7%.
The result for `Cc1ccc(S(=O)(=O)N2CCN(C(=O)COC(=O)c3c(C)cc(C)cc3C)CC2)c(C)c1` reads 0.55%.
For `COc1cc(Cl)c(C)cc1NC(=O)[C@@H]1CCCN1C(=O)c1cccs1`, the activation was -0.08%.
Take `CCCOc1ccc(Cc2c(Cl)nc(SC)nc2NC)cc1`: the activation is 1.12%.
Turning to `CCOC(=O)c1c(NC(=O)CSc2nccc(=O)[nH]2)sc(C)c1C`, the activation is -1.63%.
The result for `COc1cc(C(=O)Nn2c(O)c(C3=c4ccccc4=NC3=O)sc2=S)ccc1O` reads -0.64%; that for `Cc1nc2ccccc2cc1OCc1ccc(F)cc1`, 1.08%; that for `CC(C)(CNC(=O)c1ccc(Cl)c(S(=O)(=O)N2CCc3ccccc3C2)c1)N1CCOCC1`, -0.38%.
`COc1ccc(OC)c(NC(=O)CSc2nc(N)c(-c3ccccc3)c(=O)[nH]2)c1`: the activation was 0.95%.
The result for `COc1ccc(NS(=O)(=O)c2ccc(NC(=O)c3ccc(N(C)S(C)(=O)=O)cc3)cc2)cc1` reads -0.8%; that for `COc1cc(NC(=O)c2cc([N+](=O)[O-])ccc2Br)ccc1NC(=O)c1ccco1`, -0.55%; that for `CSc1nc(N(C)NC(=O)c2cccc(C)c2)c2ccccc2n1`, 2.12% (active).
Regarding `O=C(CC1C(=O)NCCN1CC(c1ccccc1)c1ccccc1)NCCc1cn[nH]c1` (configuration not stated), the activation is 0.5%.
For `O=C(Nc1ccc(CSc2ccccc2)cc1)c1ccc(CN2CCOCC2)cc1`, the activation was -1.27%.
`Cc1c(C=O)c2ccccc2n1CC(=O)O`: the activation is 0.2%.
For `CCN1/C(=C\c2ccc3ccccc3[n+]2CC)Sc2cc(C)ccc21`, the activation was 8.28% (active).
Take `COc1ccc(CCNc2nc3ccc(C)cc3n3cnnc23)cc1OC`: the activation is 0.25%.
Regarding `CC(CCc1ccccc1)NCC(O)c1cccc([N+](=O)[O-])c1` (configuration not stated), the activation was 0.27%.
Take `Cn1c(CN2CCOCC2)nc2cc(NC(=O)c3ccc(Cl)cc3)ccc21`: the activation was 0.05%.
With `CCNC(=S)Nc1ccc(OC(F)(F)F)cc1`, the activation is -0.01%.
`COc1ccc(N(C(=O)CNC(=O)c2ccco2)C(C(=O)NCC2CCCO2)c2ccccc2)cc1Cl` (configuration not stated): the activation was -0.24%.
The result for `CSc1nc(N)c(C#N)c(-c2ccccc2Cl)c1C#N` reads -0.24%.
The result for `OC[C@@H]1CN(Cc2ccc(-c3ccccc3)cc2)C[C@H](n2cnc3c(NC4CCCC4)ncnc32)O1` reads -0.91%.
In the case of `CCOc1cc(C(=O)N2CCc3cc(OC)c(OC)cc3C2)ccc1OC(F)F`, the activation is 1.51% (active).
`Nc1nc(NCC(=O)O)nc(N2CCCCCC2)c1[N+](=O)[O-]`: the activation was 0.22%.
Take `COc1ccc(-c2csc(-c3cccs3)n2)cc1OC`: the activation is 0.07%.
In the case of `CC(=O)OC(C)C[N+](C)(C)C` (configuration not stated), the activation is 0.43%.
The result for `Cn1cnc([N+](=O)[O-])c1Nc1ccccc1O` reads 0.12%.
`CCCCNC(=O)c1ccccc1NC(=O)C1=C(C)OCCS1`: the activation is -0.01%.
Take `Nc1ncnc2c1ncn2C1OC(CO)CC1O` (configuration not stated): the activation was -0.01%.
The result for `CNC(=O)NC(=O)CSc1nnc(-c2ccc(F)cc2)n1CC1CCCO1` (configuration not stated) reads 0.01%; that for `C=CCC1(CC=C)CCCN1C(=O)c1cc(COc2ccc(-n3cncn3)cc2)on1`, -0.46%; that for `O=C(NC(Nc1nc2ccc([N+](=O)[O-])cc2s1)(C(F)(F)F)C(F)(F)F)c1ccccc1`, 9.23% (active).
In the case of `CC(=O)N1CCCc2cc(S(=O)(=O)N3CCCC(C(=O)N4CCN(c5cccc(Cl)c5)CC4)C3)ccc21` (configuration not stated), the activation was -1.04%.
`CN(Cc1cccnc1)C(=O)c1cc(COc2ccc3ncccc3c2)on1`: the activation was -0.15%.
The result for `COc1ccc(C2Nc3ccccc3C(=O)N2c2ccc(Cl)cc2)cc1Cn1cc([N+](=O)[O-])cn1` (configuration not stated) reads -0.27%; that for `CCOc1ccc(Br)cc1CSC(=N)N`, 3.59% (active); that for `Cc1c(Cl)cccc1NC(=O)CSc1ccc(-c2cccnc2)nn1`, 0.04%.
Take `COCCNC(=O)/C(C#N)=C/c1cccc(OCc2ccccc2)c1`: the activation is 0.53%.
As to `Cn1nccc1C(=O)NC1CCCc2c1cnn2-c1ccc(F)cc1F` (configuration not stated), the activation was -0.59%.
For `COc1ccc(C(=O)COC(=O)COc2ccc(C)c(C)c2)cc1`, the activation was 0.4%.
The result for `CC(C)[C@@H](C(=O)OCC(=O)c1ccc2c(c1)NC(=O)CO2)N1C(=O)c2ccccc2C1=O` reads 0.06%; that for `COc1cc2c(cc1OC)C(c1cccc([N+](=O)[O-])c1)=NCC2`, 0.46%.
In the case of `CC(=O)c1c(C)[nH]c(C(=O)COC(=O)c2cccc(S(=O)(=O)N(C)c3ccccc3)c2)c1C`, the activation was -0.83%.
Turning to `O=C(/C=C/c1c(F)cccc1Cl)Nc1nn[nH]n1`, the activation is 0.23%.
The result for `NC(=O)c1ccc(NC(=O)COC(=O)C(Cc2ccccc2)NC(=O)c2ccccc2)cc1` (configuration not stated) reads -0.37%.
For the compound `Cc1ccc(F)cc1NC(=O)Cc1nn(C)c(=O)c2ccccc12`, the activation is 0.14%.
The result for `CCOc1ccc(C(C)=O)cc1COC(=O)c1cnc(Cl)c(Cl)c1` reads 4.48% (active).
The result for `CCN(CC(=O)NCc1ccc(Cl)cc1)C(=O)CSc1ccccc1` reads -0.45%; that for `CCn1c(-c2cc(OC)ccc2OC)csc1=Nc1c(C)n(C)n(-c2ccccc2)c1=O`, 0.13%.
The result for `COc1ccc(C2CC(=O)Nc3sc(=N)c4c(N)c(C#N)c(N)nc4c32)cc1OC` (configuration not stated) reads -0.03%; that for `CCOC(=O)c1cc2n(c1C)-c1ccccc1C2=O`, 0.34%; that for `COC(=O)c1ccc(/C=N/N2C(C)CCCC2C)cc1` (configuration not stated), 0.27%.
Take `Cn1c(N)c(C(=O)COC(=O)c2cnc(Cl)c(Cl)c2)c(=O)n(C)c1=O`: the activation is 0.4%.
As to `COc1ccc(-c2[nH]nc3c2C(c2ccncc2)C(C#N)=C(N)O3)cc1` (configuration not stated), the activation was 0.22%.
As to `CCc1ccc(-c2nc(SCC(=O)NC3CCCC3)n[nH]2)cc1`, the activation is 0.04%.
The result for `COC(=O)c1cccc([N+](=O)[O-])c1CS(=O)(=O)c1ccc(C)cc1` reads -0.01%.
`CC1(C)CC(N2CCN(C(c3ccccc3)c3ccccc3)CC2)=CC(=[N+]2CCCCC2)C1`: the activation is 10.7% (active).
The result for `Nc1nonc1-n1nnc(C(=O)N/N=C/c2cc(Br)ccc2O)c1CSC1=NCCS1` reads 0.22%.
